Hits are enriched below; roughly 0.52% of the tested compounds scored in any of these assays.
Vif-APOBEC3G blk – inhibitors of Vif-APOBEC3G interaction | HeLa A3G-eYFP + Vif (tagged APOBEC3G with the HIV-1 protein that degrades it), YFP fluorescence, overnight | Potency, µM (series often up to 46.1 µM), hits mostly inhibitors | hit rate 0.076% among 410,000 | AID 602310; also: nearly all actives have a fitted effect of over 60% in size
Target sequence (Q9HC16 whole entry, looked up): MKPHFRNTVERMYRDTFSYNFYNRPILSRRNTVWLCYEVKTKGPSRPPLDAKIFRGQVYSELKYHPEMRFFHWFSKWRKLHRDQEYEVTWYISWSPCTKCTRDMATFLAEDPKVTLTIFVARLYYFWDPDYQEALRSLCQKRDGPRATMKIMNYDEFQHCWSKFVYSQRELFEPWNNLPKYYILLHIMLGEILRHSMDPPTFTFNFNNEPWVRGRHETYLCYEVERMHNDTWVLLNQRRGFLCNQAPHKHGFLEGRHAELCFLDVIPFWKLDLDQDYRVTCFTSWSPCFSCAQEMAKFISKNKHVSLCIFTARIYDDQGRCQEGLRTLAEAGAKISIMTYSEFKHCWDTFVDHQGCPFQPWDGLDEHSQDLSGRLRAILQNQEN
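Read-out is eYFP fluorescence (Ex 488/Em 500-530) from Vif-expressing HeLa A3G-eYFP cells; more signal means A3G escaped Vif-mediated degradation. Cells plated overnight, compound pinned in, incubated overnight at 37 deg C.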
PINK1 expr mod – PINK1 expression modulation; PINK1 immunofluorescence, high-content cytometry, 24 h; Potency, µM (highest dose often 76.6 µM), actives largely listed as activators; hit rate 0.2% among 410,000; active = well fitted activation curve with a large enough effect; inconclusive = small, poorly fitted or top-dose-only effect; cell line not stated here; also: nearly all actives have a fitted effect of over 65% in size
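Measures PINK1 amount and localization on or inside mitochondria by immunofluorescence. Stable cells get compounds at 5 concentrations for 24 hours before fixation and staining; CCCP controls included.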
Vif-A3F inh – Vif-A3F binding inhibition; Potency, µM (titrated, usually from 46.1 µM); HeLa A3F-eYFP + Vif (tagged APOBEC3F with the HIV-1 protein that degrades it), YFP fluorescence increase; hit rate 0.2% among 390,000; also: nearly all actives have a fitted effect of over 65% in size
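HeLa cells stably expressing Vif plus C-terminally eYFP-tagged A3F were seeded, incubated overnight at 37 deg C, dosed with compound, incubated overnight again at 37 deg C. Yellow fluorescence (Ex 488/Em 500-530) reported blocked Vif-mediated A3F-eYFP degradation.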
Epigenetic derep – derepresses silenced GFP reporter in murine cells; murine LDR cells, GFP reporter derepression, 30 h; hit rate 0.2% among 280,000; Potency, µM (top dose mostly 53.9 µM), hits mostly activators; also: nearly all actives have a fitted effect of over 60% in size
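Reporter derepression read as number of fluorescent GFP-positive objects, 20-120 um in size, counted by laser-scanning cytometer. Mouse LDR line with an epigenetically silenced CMV-GFP locus; compound incubation 30 h, 37 C.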
Parental c127i – counter-screen for epigenetic modulators: effect in parental c127i cells; Potency, µM, usual class: activators; shares compounds with Epigenetic derep; hit rate 20% among 60; AID 493065; mouse c127i parental cells, fluorescent cell count, 30 h
HCC4017 viab – epigenetic modulators: cytotoxicity in HCC4017 lung cancer cells; shares compounds with Epigenetic derep; HCC4017 NSCLC viability, CellTiter-Glo ATP luminescence, 72 h; Potency, µM (titrated, usually from 46.1 µM), hits mostly cytotoxic; hit rate 30% among 45
H358 viab – epigenetic modulators: cytotoxicity in H358 lung cancer cells; shares compounds with Epigenetic derep; H358 NSCLC viability, ATP luminescence, 72 h; Potency, µM (series often up to 46.1 µM), hits mostly cytotoxic; hit rate 30% among 45
Each line names hits and unclear results; the compound was inactive in the other large screens (follow-up assays come after a bar, where shown). Unless noted, calls follow the shape of the dose curve; as a rule, active = well fitted curve in the direction sought with a large enough effect; inconclusive = small, poorly fitted or top-dose-only effect, or another doubt; inactive = no such curve, though single readings can be large; an effect the other way counts as inactive or inconclusive.

CCOn1c(=O)c[n+]([O-])c2ccccc21	Vif-APOBEC3G blk inconclusive, Vif-A3F inh inconclusive, Epigenetic derep 10µM | Parental c127i inactive | HCC4017 viab inactive | H358 viab inactive
CC(C)c1c(C(=O)NCCN2CCOCC2)cnn1-c1nccc(-c2cccs2)n1	none (no result: Vif-APOBEC3G blk, Vif-A3F inh, Epigenetic derep)
Cc1nc(CSc2nsc(/C=C/N(C)C)c2C#N)cs1	Vif-APOBEC3G blk inconclusive, Vif-A3F inh inconclusive, Epigenetic derep 6.3µM | Parental c127i inactive
C=Cc1ccc(C(=O)N2CCc3c(cnc(C)c3CNC(=O)c3ccc4c(c3)OCO4)C2)cc1	none (no result: Vif-APOBEC3G blk, Vif-A3F inh, Epigenetic derep)
Oc1c(N=Nc2ccccn2)ccc2ccccc12	Epigenetic derep 10µM | Parental c127i inactive | HCC4017 viab 2µM | H358 viab 1.3µM
O=C(NCCN1Cc2ccccc2OC(c2ccsc2)C1)c1ccc2[nH]ccc2c1 (stereo not given)	none (no result: Vif-APOBEC3G blk, Vif-A3F inh, Epigenetic derep)
CC1=NN(c2nc3ccccc3[nH]2)C(=O)C1Cc1ccccc1 (stereo not given)	Vif-APOBEC3G blk inconclusive, PINK1 expr mod inconclusive, Vif-A3F inh inconclusive, Epigenetic derep inconclusive | Parental c127i inactive | HCC4017 viab 4.4µM | H358 viab 7.9µM
O=C(NCc1nnc2n1CCN(Cc1ccc(C(F)(F)F)cc1)CC2)c1ccccn1	none (no result: Vif-APOBEC3G blk, Vif-A3F inh, Epigenetic derep)
Cc1ccc(/C=C/C(=O)N2CCc3ccccc32)o1	none
COc1ccc2c(c1)-c1nc(-n3ncc(C(=O)N(C)CC4CCCN(C)C4)c3C)ncc1CC2 (stereo not given)	none (no result: Vif-APOBEC3G blk, Vif-A3F inh, Epigenetic derep)
CCc1ccc(NC(=O)C2CCC(CNS(=O)(=O)c3ccc4c(c3)CC(C)N4C(C)=O)CC2)cc1 (stereo not given)	Epigenetic derep inconclusive | Parental c127i inactive | HCC4017 viab inconclusive | H358 viab inactive
COc1ccc2c(C)nc(Nc3nc(-c4ccccc4)cc(=O)[nH]3)nc2c1	Epigenetic derep 3.5µM | Parental c127i inactive | HCC4017 viab 8.9µM | H358 viab 4.4µM
CCc1ccc(-n2c(SCC(=O)c3ccc4c(c3)NC(=O)CO4)nc3ccccc3c2=O)cc1	Vif-A3F inh inconclusive, Epigenetic derep inconclusive
Oc1[nH]c2ccccc2c1N=Nc1ccccn1	none (no result: Epigenetic derep)
Cc1cc(N2CCN(c3ccc([N+](=O)[O-])c4cccnc34)CC2)c2ccccc2n1	Vif-APOBEC3G blk inconclusive, PINK1 expr mod inconclusive, Vif-A3F inh 3.5µM, Epigenetic derep 7.1µM | Parental c127i 14µM
CN(C)S(=O)(=O)c1cccc(NC(=S)N/N=C/c2ccco2)c1	Epigenetic derep 3.5µM | Parental c127i inactive | HCC4017 viab inactive | H358 viab inactive
Cc1ccc(Nc2c([N+](=O)[O-])ccc3nonc23)c(C)c1	none (no result: Epigenetic derep)
COc1cccc(C2(CC(=O)N3CCC(c4nc5ccc(F)cc5[nH]4)CC3)CC(=O)N(C)C2=O)c1 (stereo not given)	none (no result: Vif-APOBEC3G blk, Vif-A3F inh, Epigenetic derep)

Source: PubChem (National Center for Advancing Translational Sciences (NCATS))
